Records with an inconclusive call do not appear. The source made the active and inactive calls. The call rests on the fitted dose curve.
Tests used:
[1] = qHTS drug screen for cell cycle checkpoint inhibitors in PARPi-resistant BRCA-mutant ovarian cancer cell lines. (AID 1963452); conditions: PEO1/OlaR viability, CellTiter-Glo luminescence, 96 h; for Z-AUC: stronger effect = lower value
In short: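 PEO1, PEO4 and PEO1/OlaR ovarian cancer cells, 600 per well, exposed 96 h at 37C to a dilution series. Viability read by CellTiter-Glo luminescence, normalized to DMSO and empty wells; activity summarized as Z-AUC.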

[2] = qHTS for identification of novel therapeutic agents for treatment of microphthalmiaassociated transcription factor (MiT) renal cell carcinoma (RCC) (AID 1963991); conditions: CellTiter-Glo, 48 h; for Potency: active = Z-AUC below -0.8 in all three lines; for z-score: stronger effect = lower value
In short: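 Three TFE3-fusion RCC cell lines (UOK109, UOK124, UOK145), 500 cells/well, were exposed to the 1912-compound MIPE 4.0 library for 48 hours at 37 C. Viability was read by CellTiter-Glo luminescence, normalised to DMSO (100%) and empty wells (0%), with 11-concentration curve fits.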

[3] = TFE3-RCC UOK109 viability, measured here: UOK109 Z-AUC
[4] = TFE3-RCC viability, measured here: UOK124 Z-AUC
[5] = TFE3-RCC viability, measured here: UOK145 Z-AUC
Potency means the concentration at half of the fitted maximal effect.

SMILES	Potency [1]	Z-AUC ([1]; measured here: PEO1 parental Z-AUC)	Z-AUC ([1]; measured here: PEO4 Z-AUC)	Potency ([2]; TFE3-RCC UOK109 viability)	z-score [2, 3]	z-score [2, 4]	z-score [2, 5]
C#CCC(Cc1cnc2nc(N)nc(N)c2n1)c1ccc(C(=O)N[C@@H](CCC(=O)O)C(=O)O)cc1 (some centres undefined)	7.8 nM (active)	-2.32	-1.96	132 nM (active)	-1.2	-2.51	-2.95
C=C1C[C@@]2(O)O[C@@]3(C[C@H]2C(C)C)[C@H](C)CC[C@H]13	–	–	–	–	0.729	0.339	0.0529
CC(=O)O[C@H]1C[C@@H]2CC[C@H]3[C@H]4C[C@H]([N+]5(C)CCCCC5)[C@@H](OC(C)=O)[C@@]4(C)CC[C@@H]3[C@@]2(C)C[C@H]1N1CCCCC1	–	–	–	–	0.765	0.686	-3.76
O=C(NNC(=O)c1ccc(CNS(=O)(=O)c2ccc(F)c(Cl)c2)cc1)c1ccccc1	–	–	–	–	0.375	0.329	0.518
C#C[C@]1(O)CC[C@@H]2[C@@H]3CCC4=CC(=O)CC[C@@H]4[C@H]3CC[C@@]21CC	–	–	–	–	0.12	-0.0153	-0.174
CON=C(C(=O)N[C@@H]1C(=O)N2C(C(=O)O)=C(Cn3ccc(=N)n3CCO)CS[C@H]12)c1csc(N)n1	–	–	–	–	1.44	0.0348	0.881
COC1=C(OC)C(=O)C(CC=C(C)CCC=C(C)CCC=C(C)CCC=C(C)CCC=C(C)CCC=C(C)CCC=C(C)CCC=C(C)CCC=C(C)CCC=C(C)C)=C(C)C1=O	–	–	–	–	0.576	0.211	0.661
CCC[C@H]1C[C@H](C(=O)N[C@@H]([C@@H]2O[C@@H](SC)[C@@H](O)[C@@H](O)[C@@H]2O)[C@H](C)Cl)N(C)C1	–	–	–	–	0.606	0.328	-0.0561
Cc1[nH]c(C=C2C(=O)Nc3ccccc32)c(C)c1CCC(=O)O	–	–	–	833 nM (active)	-1.41	-0.97	-1.35
Cc1ccc([N+](=O)[O-])cc1S(=O)(=O)N(C)N=Cc1cnc2ccc(Br)cn12	–	–	–	23.5 nM (active)	-2.11	-3.04	-2.3
CN[C@@H]1C[C@H]2O[C@@](C)([C@H]1OC)n1c3ccccc3c3c4c(c5c6ccccc6n2c5c31)C(=O)N[C@H]4O	–	–	–	1480 nM (active)	-1.4	-2.32	-1.88
CC(=O)C1=C(O)C=C2Oc3c(C(C)=O)c(O)c(C)c(O)c3C2(C)C1=O (centres undefined)	–	–	–	–	0.861	0.834	-0.166
CC(C)N(CC[C@H](c1ccccc1)c1cc(CO)ccc1O)C(C)C	–	–	–	–	0.828	0.666	0.832
CC(=O)N[C@H]1[C@@H]([C@H](O)[C@H](O)CO)OC(C(=O)O)=C[C@@H]1N=C(N)N	–	–	–	–	0.312	0.639	0.195
